Shown are actives, neighbours in structure and some others; about 5.4% of the full set was active somewhere.
A3A deaminase: APOBEC3A ssDNA deaminase inhibitors, primary screen, selectivity assay for APOBEC3G inhibitor project, biochemical, FAM/TAMRA oligo cleavage fluorescence; DNA dC->dU-editing enzyme APOBEC-3A (Homo sapiens), P31941; recombinant A3A, FAM/TAMRA ssDNA deamination fluorescence; 330,000 tested, 0.41% active; inhibition, % at 20 µM;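 active = at least 40% inhibition at 20 µM here, with at most 30% in a related deaminase screen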
rCAG RNA binder: binders of r(CAG) RNA repeats, primary screen, biochemical, fluorescence | AID 651821, 2012 | inhibition, % at 3 µM | 370,000 tested, 1.3% active | r(CAG) RNA repeat, TO-PRO-1 dye displacement fluorescence;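 active = inhibition above the plate cutoff, the mean of all test compounds on that plate plus 3 SD, cut at about 35% in these data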;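 also: higher means more dye released from RNA so lower well fluorescence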
aDG glyco act: activators of alpha-DG glycosylation, primary screen, uHTS, Pro5-aDG cells, AlphaScreen | alpha-DG glycosylation AlphaScreen (IIH6); 0% Pro5, 100% B10-LARGE cell signal | activation, % at 10 µM | 360,000 tested, 0.22% active;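 active = activation of at least 8% versus controls, or a plate z-score of at least 8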;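 also: Pro5 are CHO cells carrying HIG-tagged alpha-DG that lacks glycosylation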
APOBEC3G inh: APOBEC3G DNA deaminase inhibitors, primary screen, biochemical, fluorescence, single-stranded DNA substrate, uHTS | inhibition, % at 20 µM | recombinant A3G, ssDNA deamination FAM/TAMRA fluorescence | AID 493012, 2011 | DNA dC->dU-editing enzyme APOBEC-3G (Homo sapiens), Q9HC16 | 330,000 tested, 0.28% active;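 active = inhibition of at least 40% at 20 µM, with no more than 30% in the related APOBEC3A deaminase screen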
PHOSPHO1 inh: PubChem AID 1565; Phosphoethanolamine/phosphocholine phosphatase (Homo sapiens), Q8TCT1; recombinant PHOSPHO1, absorbance phosphatase assay; inhibition, % at 13.3 µM; 290,000 tested, 1.1% active; in the data active = inhibition above about 60%
Target sequence (Q8TCT1 whole entry, looked up): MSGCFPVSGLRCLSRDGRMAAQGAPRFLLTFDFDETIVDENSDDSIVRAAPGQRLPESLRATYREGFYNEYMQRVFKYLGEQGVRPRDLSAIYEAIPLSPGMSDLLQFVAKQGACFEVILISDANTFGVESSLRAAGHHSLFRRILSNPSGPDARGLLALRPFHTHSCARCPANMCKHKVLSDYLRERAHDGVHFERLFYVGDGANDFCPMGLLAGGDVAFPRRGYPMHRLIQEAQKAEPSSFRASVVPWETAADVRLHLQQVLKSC
ALR H2O2 inh: inhibitors of human ALR sulfhydryl oxidase, primary screen, biochemical, H2O2 detection, HRP-luminol luminescence, single point | FAD-linked sulfhydryl oxidase ALR (Homo sapiens), P55789 | purified ALR, DTT oxidation | inhibition, % (concentration not given with the values) | 290,000 tested, 3.8% active;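 active = mean replicate inhibition above about 79%, with every replicate also reaching it, limit read from the data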
Hits are given with their value.

Screening N#Cc1sc(NCc2ccccc2)nc1Cl returned A3A deaminase inactive, rCAG RNA binder inactive, aDG glyco act inactive, APOBEC3G inh inactive, PHOSPHO1 inh 62 and ALR H2O2 inh inactive.
COc1cccc2cc(-c3ccnc(=S)[nH]3)oc12 was read as A3A deaminase inactive, APOBEC3G inh inactive, PHOSPHO1 inh inactive and ALR H2O2 inh 99.
For O=C(CC1Sc2ncnn2C1=O)Nc1ccccc1 (centres undefined) the results were A3A deaminase inactive, rCAG RNA binder inactive, aDG glyco act inactive, APOBEC3G inh inactive, PHOSPHO1 inh 94 and ALR H2O2 inh inactive.
For COc1ccc(C2CC(=O)C(c3cccc(F)c3)=CN2Cc2ccccc2)cc1 (centres undefined) the results were rCAG RNA binder inactive.
For COc1ccc(OCc2nc3ccccc3[nH]2)cc1 the results were A3A deaminase inactive, rCAG RNA binder inactive, aDG glyco act inactive, APOBEC3G inh inactive, PHOSPHO1 inh inactive and ALR H2O2 inh inactive.
`Cc1nn(-c2ccccc2)c(C)c1/C=N/n1c(-c2ccc(Cl)cc2)n[nH]c1=S` gave A3A deaminase inactive, rCAG RNA binder inactive, aDG glyco act inactive, APOBEC3G inh inactive, PHOSPHO1 inh inactive and ALR H2O2 inh inactive.
For Cc1cc(C(F)(F)F)nn1CC(=O)NNC(=S)Nc1ccc(F)cc1 the results were A3A deaminase inactive, rCAG RNA binder inactive, aDG glyco act inactive, APOBEC3G inh inactive, PHOSPHO1 inh 86 and ALR H2O2 inh inactive.
CCOC(=O)CSc1nnc(Cc2ccc(OC)cc2)n1-c1ccccc1 was read as A3A deaminase inactive, rCAG RNA binder inactive, aDG glyco act inactive, APOBEC3G inh inactive, PHOSPHO1 inh 79 and ALR H2O2 inh inactive.
Screening Cc1c(Cl)cccc1Nc1ccccc1C(=O)O returned A3A deaminase inactive, rCAG RNA binder inactive, aDG glyco act inactive, APOBEC3G inh inactive, PHOSPHO1 inh inactive and ALR H2O2 inh 98.
For O=C(/C=C/c1ccc(O)c(O)c1)OCCc1ccccc1 the results were A3A deaminase inactive, rCAG RNA binder inactive, aDG glyco act inactive, APOBEC3G inh inactive and ALR H2O2 inh 98.
For COCC(=O)c1[nH]c2ccccc2c1C the results were A3A deaminase inactive, rCAG RNA binder inactive, aDG glyco act inactive, APOBEC3G inh inactive, PHOSPHO1 inh inactive and ALR H2O2 inh 92.
For COc1cccc(N2CC(=O)N(c3cccc(OC)c3)CC2=O)c1 the results were A3A deaminase inactive, rCAG RNA binder inactive, aDG glyco act inactive, APOBEC3G inh inactive, PHOSPHO1 inh 60 and ALR H2O2 inh inactive.
O=C(NCc1ccccc1F)C1C2C=CC3(CN(Cc4ccccc4)C(=O)C13)O2 (centres undefined) was read as rCAG RNA binder inactive.
O=C(OC12CCCN(C1)/C(=C/c1ccncc1)C2)c1ccc(F)cc1 (centres undefined) was read as rCAG RNA binder inactive.
Nc1[nH]n2c(=O)c3c(nc2c1N=Nc1ccc(Cl)cc1)CCCC3 was read as A3A deaminase inactive, rCAG RNA binder inactive, aDG glyco act inactive, APOBEC3G inh inactive, PHOSPHO1 inh inactive and ALR H2O2 inh inconclusive.
CCC(CO)Oc1cc(NCc2cccc(O)c2)c2ncn(C(C)C)c2c1 (centres undefined) was read as A3A deaminase inactive, rCAG RNA binder inactive, aDG glyco act inactive, APOBEC3G inh inactive and ALR H2O2 inh inactive.
Screening CCN(CCCNC(=O)c1c(C)cc(=O)oc1C)c1cccc(C)c1 returned A3A deaminase inactive, rCAG RNA binder inactive, aDG glyco act inactive, APOBEC3G inh inactive, PHOSPHO1 inh inactive and ALR H2O2 inh 100.
For O=C(c1ccc2c(=O)n(Cc3ccco3)c(=S)[nH]c2c1)N1CCN(Cc2ccccc2)CC1 the results were A3A deaminase inactive, rCAG RNA binder inactive, aDG glyco act inactive, APOBEC3G inh inactive, PHOSPHO1 inh inactive and ALR H2O2 inh inactive.
